# IMPase inh – IMPase inhibition in cells. P97697. CHO-M1 cells, IP1 accumulation, HTRF TR-FRET ratio. inhibition (IP1 accumulation), % at 46.1 µM. 120,000 tested, under 10 active. AID 901; active = well fitted curve in the direction sought with a large enough effect in the signal ratio, not every such curve was filed as active; inconclusive = small, poorly fitted or top-dose-only effect, or a change in a side signal; inactive = no such curve, though single readings can be large or run the other way; the % refers to the signal ratio;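 also: cells stimulated with carbachol in lithium chloride buffer; plate controls were DMSO basal wells for no effect and reference inhibitor wells for full effect; higher means more IMPase inhibition seen as more IP1 and lower FRET ratio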
#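 Cellular IMPase inhibition is scored as a rise in cytosolic IP1, detected by competitive TR-FRET between d2-labelled IP1 and a europium anti-IP1 antibody. M1-expressing CHO cells were stimulated with carbachol for 30 min at 37C, with lithium (50 mM LiCl) present in the buffer.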
# HPGD block – blocks human HPGD enzyme activity; AID 894; Potency, µM, without a hit: at the top dose activity change, negative = inhibition, most hits filed as inhibitors; P15428; purified HPGD, NADH fluorescence kinetic, PGE2 substrate; 4.3% of 150,000 active; also: potency is read from the fitted curve at half-maximal effect
# Target sequence (P15428 whole entry, looked up): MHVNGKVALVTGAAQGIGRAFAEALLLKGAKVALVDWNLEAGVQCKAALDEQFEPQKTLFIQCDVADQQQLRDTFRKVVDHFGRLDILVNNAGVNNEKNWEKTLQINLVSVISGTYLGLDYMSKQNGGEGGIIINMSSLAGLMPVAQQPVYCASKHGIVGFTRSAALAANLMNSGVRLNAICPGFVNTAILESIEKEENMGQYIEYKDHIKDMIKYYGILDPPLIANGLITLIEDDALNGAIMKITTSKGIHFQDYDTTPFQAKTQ
#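 20 nM HPGD preincubated 15 min at room temperature with compound in 50 mM Tris-HCl pH 8, 0.01% Tween 20. Started with 1 mM NAD+ and 30 uM prostaglandin E2; NADH fluorescence (360/450 nm) read 5 times over 30-s intervals, last minus first.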
# ALDH1A1 block – blocks purified human ALDH1A1 activity. Purified ALDH1A1, NADH fluorescence, propionaldehyde substrate. Potency, µM (highest dose often 75.3 µM), for the others: top-dose activity, negative = inhibition, actives largely listed as inhibitors. 7.3% of 220,000 active. AID 1030;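 also: potency is read from the fitted curve at half-maximal effect; plate controls were no enzyme wells and a reference inhibitor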
# Starred values were filed as active, the others as inactive; u = inconclusive; x = not tested or not shown. Compounds with a hit are over-represented: about 9% of the library has one in this group of screens. Unless noted, calls follow the shape of the dose curve; as a rule, active = well fitted inhibition curve with a large enough effect (not every such curve was filed as active); inconclusive = small, poorly fitted or top-dose-only effect, or another doubt; inactive = no such curve, though single readings can be large or run the other way. Unless noted, % is scaled to controls: 0 for no effect and ±100 for the full control effect.
SMILES,IMPase inh,HPGD block,ALDH1A1 block
COc1nc2ccccc2c(=O)n1OCC(C)C,8,-18%,14µM*
O=C(CCSc1nnc(-c2ccco2)o1)N1CCOCC1,x,x,9%
Cc1ccc(CSc2nc3c(c(N(C)C)n2)CCCC3)cc1,9,-11%,u
CCOC(=O)/C(C#N)=C/c1cccc(F)c1,x,x,-12%
Cn1cccc1CC(=O)NNC(=O)Nc1cccc(Cl)c1,-14,-1%,17%
COc1cccc(CNC(=O)Cc2ccc(Br)cc2)c1,-12,-11%,10%
COC(=O)c1ccc(C(=O)OC)c(NC(=S)N2CCN(c3cccc(Cl)c3)CC2)c1,x,-13%,-3%
O=C(/C=C\c1ccc2c(c1)OCO2)NC1(C(=O)Nc2ccc3c(c2)OCO3)CCCCC1,x,-26%,5%
O=C(CN1C(=O)C2C3C=CC(C4CC34)C2C1=O)Nc1cnc2ccccc2c1 (stereo unspecified),x,x,-1%
O=C1N(Cc2cccnc2)C[C@@H]2C[C@@H](c3cccc(OC4CCCC4)c3)N3CCC[C@@]123,x,x,-13%
CN1CCN(c2ncnc3c2sc2nc(N4CCCC4)c4c(c23)CC(C)(C)OC4)CC1,x,-10%,0%
Cc1ccc2nc(-c3cc(NC(=O)/C=C/c4ccccc4)ccc3Cl)oc2c1,-16,x,x
CCOC(=O)C(CC)Sc1nc2c(c(=O)[nH]c(=O)n2C)n1C/C=C(/C)Cl (stereo unspecified),18,4µM*,3.5µM*
NC1=NCCN1CC(=O)O,x,0%,9%
Cc1ccc(N2C(=O)N(c3ccc(C)cc3)C3CS(=O)(=O)CC32)cc1 (stereo unspecified),x,x,8%
O=C(c1csnn1)N1CCC2(CCCN(c3cccc(-c4ccccc4)c3)C2)CC1,x,-9%,-8%
Cc1ccc(COc2ccsc2C(=O)NN)cc1,x,x,6.3µM*
O=C(NCC1COc2ccccc2O1)C1CCC(CNc2c(N3CCCCC3)c(=O)c2=O)CC1 (stereo unspecified),1,14µM*,1%
COCCNC(=O)C(=O)N/N=C(\C)CC(=O)Nc1cccnc1,x,x,-8%
O=C(Nc1ccc(F)cc1)C1=CC(=O)N2CCN=C2S1,x,x,16µM*
CC(C)N=c1scc(-c2ccco2)n1/N=C/c1ccc(O)c(O)c1,13,32µM*,-4%
CCCc1[nH][nH]c(=O)c1C(c1ccc(Br)cc1)C(C#N)C#N (stereo unspecified),-3,20µM*,u
COc1ccc(-n2c(SCC(=O)Nc3cc(C)on3)nc3ccccc3c2=O)cc1Cl,x,x,7%
O=C(NC(=S)NCCN1CCOCC1)c1ccc(Cl)cc1Cl,-1,-16%,0%
O=C(NC(=S)Nc1ccccc1)c1ccc(Br)o1,x,x,-5%
SMILES,IMPase inh,HPGD block,ALDH1A1 block
CCOC(=O)C1CCCN(C(=O)/C=C/c2ccc(Cl)cc2)C1 (stereo unspecified),x,x,-6%
Cc1ccccc1-n1c(SCC(=O)N2CCCC2)nnc1-c1ccccn1,1,u,-18%
O=C(c1ccccc1[N+](=O)[O-])N1CCN(Cc2ccc3c(c2)OCO3)CC1,x,-4%,1%
NC(=O)N/N=C/c1ccc(N2CCOCC2)s1,x,-16%,u
COc1cc(/C=N/NC(=O)CN(Cc2ccco2)S(=O)(=O)c2ccccc2)ccc1O,x,-14%,-5%
Cc1ccc(Nc2c(-c3ccccn3)nc3cccc(C)n23)cc1,x,x,-4%
O=C(NCc1ccccc1)C1COc2ccccc2O1 (stereo unspecified),-3,11µM*,-1%
O=C(CSc1nc(O)cc(=O)n1-c1ccccc1)NC1CCCCC1,-7,-14%,25µM*
C=CCNC(=O)/C(C#N)=C/c1c(N(Cc2ccccc2)Cc2ccccc2)nc2ccccn2c1=O,7,-18%,7.1µM*
Cc1cc(C(=O)COc2ccccc2[N+](=O)[O-])c(C)n1C1CC1,x,x,32µM*
COc1ccc(OC)c(S(=O)(=O)N2CCC(C(=O)NCCc3ccccc3)CC2)c1,5,-20%,5µM*
CC(C)CCSc1nc2c(c(=O)n(C)c(=O)n2C)n1Cc1ccccc1Cl,12,x,x
CCn1c(N)c(C(=O)NCc2ccc3c(c2)OCO3)sc1=S,-3,16µM*,20µM*
O=S(=O)(CC12C3C4C5C1C2C(Br)(C43)C51OCCO1)c1ccccc1 (stereo unspecified),x,-6%,11µM*
O=[N+]([O-])c1ccc(NC(=S)NCc2ccncc2)cc1,x,x,11µM*
Cc1ccc(S(=O)(=O)N2CCOCC2)cc1C(=O)N1CCOCC1,-11,-5%,-9%
CCOC(=O)CSc1nc2c(c(=O)n(C)c(=O)n2C)n1CCCc1ccccc1,u,-1%,-1%
CCOC(=O)c1sc(NC(C)=O)c(C(=O)OCC)c1C,u,-12%,u
